Results on 97 compounds are retold here after PubChem BioAssay AID504339 (National Center for Advancing Translational Sciences (NCATS), 2011).

Hit rate of the full screen: of about 390,000 compounds, about 17,000 (4.4%) were called active. A call without a number means that no potency is given here. Roughly 8% stayed inconclusive and do not appear here. Calls come from the whole dose curve; as a rule, active = well fitted inhibition curve with a large enough effect; inconclusive = small, poorly fitted or top-dose-only effect; inactive = no such curve, though single readings can be large or run the other way. The sample as a whole holds a higher share of actives than the screen did.
Potency is the fitted concentration of half-maximal effect.

Lysine-specific demethylase 4A (Homo sapiens), sequence (O75164 whole entry, looked up, the tested form may be a part): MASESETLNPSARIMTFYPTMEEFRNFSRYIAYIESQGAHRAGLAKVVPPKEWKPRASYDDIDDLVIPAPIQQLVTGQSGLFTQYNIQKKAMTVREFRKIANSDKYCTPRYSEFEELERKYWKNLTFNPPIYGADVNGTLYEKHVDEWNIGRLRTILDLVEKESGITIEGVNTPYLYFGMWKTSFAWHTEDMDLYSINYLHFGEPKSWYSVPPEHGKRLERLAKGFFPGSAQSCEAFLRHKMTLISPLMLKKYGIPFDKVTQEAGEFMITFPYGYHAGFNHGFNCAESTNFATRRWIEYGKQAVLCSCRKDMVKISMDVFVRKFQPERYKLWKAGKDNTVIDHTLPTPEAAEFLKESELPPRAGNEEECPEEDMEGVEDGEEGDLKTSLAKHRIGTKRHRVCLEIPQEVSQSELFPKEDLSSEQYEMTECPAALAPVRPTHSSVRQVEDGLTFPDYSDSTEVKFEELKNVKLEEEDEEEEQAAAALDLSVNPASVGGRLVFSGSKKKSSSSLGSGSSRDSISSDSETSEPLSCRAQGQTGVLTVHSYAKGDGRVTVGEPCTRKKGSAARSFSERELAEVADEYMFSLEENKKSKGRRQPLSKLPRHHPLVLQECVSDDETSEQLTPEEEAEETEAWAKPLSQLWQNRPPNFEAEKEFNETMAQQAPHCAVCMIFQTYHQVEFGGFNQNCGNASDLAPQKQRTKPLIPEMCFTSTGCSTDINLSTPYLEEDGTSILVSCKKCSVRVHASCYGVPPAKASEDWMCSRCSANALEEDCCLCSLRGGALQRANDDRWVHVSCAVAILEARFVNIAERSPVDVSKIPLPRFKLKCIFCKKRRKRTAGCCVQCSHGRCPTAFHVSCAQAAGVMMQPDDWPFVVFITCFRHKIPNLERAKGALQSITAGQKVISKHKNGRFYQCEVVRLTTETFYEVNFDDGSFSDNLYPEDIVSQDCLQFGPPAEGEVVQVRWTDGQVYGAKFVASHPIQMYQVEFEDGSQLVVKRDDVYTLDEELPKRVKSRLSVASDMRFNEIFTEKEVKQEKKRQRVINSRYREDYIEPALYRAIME

The assay addresses Lysine-specific demethylase 4A (Homo sapiens) (UniProt O75164). Description: qHTS Assay for Inhibitors of JMJD2A-Tudor Domain. Note: nearly all actives have a fitted effect of over 50% in size. Particulars: AlphaScreen JMJD2A-Tudor / H3K4me3 peptide binding; series mostly up to 114 µM.
For the compound `Cn1c(Nc2ccccc2)cc(=O)n(C)c1=O`, the Potency result was “inactive”.

As to `O=C(Nc1nnc(Cc2ccc(Cl)cc2)s1)c1ccncc1`, the Potency entry is “inactive”.

For `Cc1oc2c(C)c3oc(=O)c(CC(=O)N[C@@H](CC(C)C)C(=O)N[C@@H](Cc4ccccc4)C(=O)O)c(C)c3cc2c1C`, the Potency was 56.2 µM (active).

Regarding `CCn1c(C)c(C)c2cc(C(=O)NCCc3cc(OC)ccc3OC)ccc21`, the Potency is 35.5 µM (active).

Take `COc1cc(OC)c2c(c1)OC(=O)CC2c1cc(OC)c(OC)c(OC)c1` (configuration not stated): the Potency result was “inactive”.

For the compound `Cc1c(-c2cccc(NC(=O)C(C)(C)C)c2)nc2ncccn12`, the Potency result was “inactive”.

Regarding `Cc1cccc(C)c1Nc1c(-c2ccccc2O)nc2ncccn12`, the Potency entry was “inactive”.

Take `COc1cccc(N=C2SC(C(=O)Nc3cccc(Cl)c3)CC(=O)N2C)c1` (configuration not stated): the Potency result is “inactive”.

`COc1ccc(-c2cn3nc(N4CCCC(C(=O)NCCCOC(C)C)C4)sc3n2)cc1` (configuration not stated): the Potency result was “inactive”.

Take `COc1ccccc1OCCCn1c(-c2ccc(Cl)cc2)nc2ccccc2c1=O`: the Potency entry is “inactive”.

As to `O=C(Nc1ccc2nc(SCC(=O)N3CCCc4ccccc43)sc2c1)c1ccc(Cl)cc1`, the Potency result is “inactive”.

In the case of `COCCCn1c(Cc2csc(Nc3cccc(Cl)c3)n2)nnc1SCC(=O)OC1CCCCC1`, the Potency is 44.7 µM (active).

For the compound `COC(=O)c1ccccc1S(=O)(=O)Nc1ccc(OC)cc1`, the Potency entry was “inactive”.

With `C=CCn1c(-c2ccccc2OCC)n[nH]c1=S`, the Potency was 4.47 µM (active).

Take `CCC(=O)N1N=C(c2ccc(OC)cc2)CC1c1cn(-c2ccccc2)nc1-c1cccs1` (configuration not stated): the Potency result was “inactive”.

In the case of `COc1ccc(/C(O)=C2\C(=O)C(=O)N(Cc3ccco3)C2c2ccc(OC)cc2OC)cc1` (configuration not stated), the Potency was 20 µM (active).

Take `CCOc1ccccc1NC(=O)CCS(=O)(=O)c1cccc2nsnc12`: the Potency entry was “inactive”.

As to `CCOc1ccc(N2CC(C(=O)NCc3ccccn3)CC2=O)cc1` (configuration not stated), the Potency entry is “inactive”.

With `CCC1CCCCN1C(=S)Nc1ccc(SC(F)F)cc1` (configuration not stated), the Potency entry is “inactive”.

As to `O=C(O)c1c(CNCc2cccc(F)c2)c2ccccc2n1Cc1ccccc1`, the Potency result is “inactive”.

For the compound `O=C(CCS(=O)(=O)c1cc(Br)cc2c1N(C(=O)C1CC1)CC2)Nc1ccc(Br)cc1F`, the Potency result is “inactive”.

For the compound `Cc1ccccc1CNC(=O)C(=O)NCC(c1cccs1)S(=O)(=O)c1cccs1` (configuration not stated), the Potency entry was “inactive”.

For `COc1c(O)cc2oc(-c3ccc(O)c(O)c3)cc(=O)c2c1O`, the Potency is 31.6 µM (active).

On to `Cc1ccc(C(=O)NCCc2nnc(SCC(=O)Nc3cccc(C(=O)O)c3)n2C)cc1`, for which the Potency result is “inactive”.

Turning to `COc1cc(C2C(C(=O)c3ccc(C)o3)=C(O)C(=O)N2CCc2ccccc2)ccc1O` (configuration not stated), the Potency is 17.8 µM (active).

On to `COC(=O)c1ccccc1NS(=O)(=O)c1ccc2[nH]c(=O)[nH]c2c1`, for which the Potency entry was “inactive”.

In the case of `O=C(CC1Oc2ccccc2NC1=O)NCc1ccc(F)cc1` (configuration not stated), the Potency entry is “inactive”.

`N=c1c2c3c(sc2ncn1CCCN1CCOCC1)CCCCC3`: the Potency result was “inactive”.

Turning to `CCOC(=O)c1scc(-c2ccc(C)cc2)c1S(=O)(=O)Nc1cc(C)ccc1C`, the Potency result is “inactive”.

In the case of `Cc1cccc(N=Nc2c(C)[nH]n(-c3ccccc3)c2=O)c1`, the Potency is 11.2 µM (active).

Consider `Cc1ccc(NCc2n[nH]c(=S)n2-c2ccccc2)cc1Cl`, for which the Potency entry was “inactive”.

In the case of `COc1ccc(OC)c(-n2nnc(-c3nc(-c4cc(OC)c(OC)c(OC)c4)no3)c2C)c1`, the Potency result was “inactive”.

Turning to `CCn1c(=O)cc(OCC(=O)Nc2cc(Cl)c(OC)cc2OC)c2ccccc21`, the Potency entry is “inactive”.

`O=C(Cn1ncn2nc(-c3cccs3)cc2c1=O)NCc1cccc(Br)c1`: the Potency entry is “inactive”.

With `O=C(CN1C(=O)CCn2nc(-c3ccccc3)cc21)NCc1ccccc1`, the Potency entry was “inactive”.

Consider `O=C1Nc2cc(C(=O)N3CCN(c4ccc(F)cc4)CC3)ccc2NC1CSCc1cccc(F)c1` (configuration not stated), for which the Potency is 20 µM (active).

On to `Cc1ccc(Nc2cc(C)nc3c(C)ccc([N+](=O)[O-])c23)cc1`, for which the Potency is 35.5 µM (active).

Turning to `CCN1CCN(C(C(=O)NC2CCCC2)c2cc3c(cc2[N+](=O)[O-])OCO3)CC1` (configuration not stated), the Potency result was “inactive”.

Regarding `Cn1c(=O)oc2cc(S(=O)(=O)CCC(=O)NCCc3ccc(Cl)cc3)ccc21`, the Potency result was “inactive”.

For `O=C(NCC(c1ccc2c(c1)OCO2)N1CCN(c2ccccc2)CC1)C(=O)Nc1ccccc1F` (configuration not stated), the Potency entry is “inactive”.

Regarding `Cc1cc(C)c(C2C3=C(Nc4c2c(C)nn4-c2ccccn2)c2ccccc2C3=O)c(C)c1` (configuration not stated), the Potency was 25.1 µM (active).

On to `COc1ccc(N2CCN(Cc3nc4c(c(=O)[nH]c(=O)n4C)n3Cc3ccc(Cl)cc3)CC2)cc1`, for which the Potency result is “inactive”.

As for `O=[N+]([O-])c1ccccc1OCCCCN1CCCCC1`, the Potency entry is “inactive”.

Consider `O=C(NCc1ccccc1)c1ccc2c(c1)nc1n2CCCCC1`, for which the Potency entry was “inactive”.

`Cc1ccc(C)c(Oc2c(C(F)(F)F)oc3c(CN4CCN(C)CC4)c(O)ccc3c2=O)c1`: the Potency entry is “inactive”.

Turning to `CCN(CC)S(=O)(=O)c1ccc2c(c1)nc(CN(C)C(=O)Nc1ccc(Cl)cc1)n2C`, the Potency entry was “inactive”.

Turning to `CC(C)=CCc1ccc(O)c(=O)cc1C(C)C`, the Potency was 56.2 µM (active).

In the case of `O=C(Nc1ncccc1O)c1ccc(C(=O)c2ccccc2)cc1`, the Potency result is “inactive”.

Turning to `CCOc1ccc(/C=C2\SC(=S)N(NC(=O)c3ccncc3)C2=O)cc1OC`, the Potency result is “inactive”.

Turning to `Cc1csc2nc(COc3ccc(NC(=O)COc4ccccc4)cc3)cc(=O)n12`, the Potency entry was “inactive”.

As for `CCc1cc(C(=O)c2ccc(OC)cc2)c(NC(=O)CN2CCN(C)CC2)s1`, the Potency result is “inactive”.

`CCCCCn1c(CCNC(=O)c2ccc(F)cc2)nc2ccccc21`: the Potency result was “inactive”.

In the case of `CCOC(=O)C1=C(CN2CCc3ccccc32)NC(=O)NC1c1cccc([N+](=O)[O-])c1` (configuration not stated), the Potency was 44.7 µM (active).

`Cc1ccc2nc(/C(C#N)=C/c3ccc(-c4ccc(C(=O)OC(C)C)cc4)o3)[nH]c2c1`: the Potency result is “inactive”.

Take `OCCNCCOc1ccc(Cl)c(Cl)c1`: the Potency entry was “inactive”.

With `O=C(c1ccc(S(=O)(=O)NCc2ccco2)cc1)N1CCN(c2ccccc2)CC1`, the Potency entry is “inactive”.

Consider `CCCn1c(NCc2ccc(N(CC)CC)cc2)nc2ccccc21`, for which the Potency was 39.8 µM (active).

With `CCOc1ccccc1/C=N/Nc1nc2ccccc2o1`, the Potency was 17.8 µM (active).

As to `N#CN1CCC(NC(=O)c2ccc(F)cc2)CC1`, the Potency result is “inactive”.

Take `O=C(COC(=O)CSc1ccccc1)Nc1ccc(F)cc1F`: the Potency result was “inactive”.

As for `COc1ccc(OCC(=O)Nc2nnc(-c3ccco3)s2)cc1`, the Potency is 79.4 µM (active).

With `CN(Cc1cccc2ncccc12)C(=O)CC1C(=O)NCCN1Cc1ccc(F)cc1` (configuration not stated), the Potency result is “inactive”.

For the compound `COc1ccc(NC(=O)c2ccc3oc(=O)c(S(=O)(=O)c4ccc(F)cc4)cc3c2)c(OC)c1`, the Potency entry is “inactive”.

On to `COc1cc(NC(=O)c2noc3c2CSc2ccccc2-3)cc(OC)c1OC`, for which the Potency entry was “inactive”.

`COc1ccc(OC)c(NC(=O)CCN2CCC(C)CC2)c1`: the Potency result is “inactive”.

On to `CC(C)Cn1c(=O)c2ccccc2n2c(CCC(=O)N3CCN(c4cccc(Cl)c4)CC3)nnc12`, for which the Potency entry is “inactive”.

For `COc1ccc(CCC(=O)NCc2ccc3c(c2)CCN3C(=O)c2ccc(F)cc2)cc1`, the Potency result is “inactive”.

As for `CCOc1ccc(CNC(=O)c2cc(=O)[nH]c3ccc(S(=O)(=O)N4CCCCC4)cc23)cc1`, the Potency result was “inactive”.

Take `O=S(=O)(c1cccs1)N1CCN(CCOc2ccccc2)CC1`: the Potency result was “inactive”.

On to `COc1ccc(NC(=O)CN2CCCN(Cc3ccccc3)S2(=O)=O)cc1`, for which the Potency entry was “inactive”.

With `CN1CCN(C2(CNC(=O)COc3ccc(C(C)(C)C)cc3)CCCCC2)CC1`, the Potency result was “inactive”.

As for `CC(=O)Nc1cccc(/C(C)=N/NC(=O)c2c(-c3ccccc3Cl)noc2C)c1`, the Potency result was “inactive”.

For `COc1ccc(CCNC(=O)c2cc(=O)c3c(C)cc(C)cc3o2)cc1OC`, the Potency result was “inactive”.

Turning to `CCOC(=O)c1ccc(N2C(=O)c3[nH]nc(-c4ccccc4)c3C2c2ccc(C(C)C)cc2)cc1` (configuration not stated), the Potency entry was “inactive”.

As to `CCOc1ccc(N2CC(C)Cn3c2nc2c3c(=O)n(Cc3c(F)cccc3Cl)c(=O)n2C)cc1` (configuration not stated), the Potency entry was “inactive”.

Regarding `O=S(=O)(c1ccccc1)c1nc(-c2ccccc2)oc1NCCCN1CCOCC1`, the Potency result is “inactive”.

For `Cc1ccccc1NC(=O)Cn1c(=O)n(CCc2ccccc2)c(=O)c2ccccc21`, the Potency result is “inactive”.

Regarding `CCc1ccc(CNC(=O)C2CCN(c3nn4cc(-c5ccc(F)cc5)nc4s3)CC2)cc1`, the Potency result was “inactive”.

Turning to `COC(=O)c1cc(NC(=O)CCS(=O)(=O)c2cc(Br)cc3c2N(C(=O)C2CC2)CC3)cc(C(=O)OC)c1`, the Potency result is “inactive”.

`Cc1ccc(S(=O)(=O)N2CCN(S(=O)(=O)N3CCOCC3)CC2)cc1`: the Potency result is “inactive”.

For `Cc1ccc(CNC(=O)C2(C(F)(F)F)C/C(=C\CCO)CCCO2)o1` (configuration not stated), the Potency result was “inactive”.

As for `COc1ccc(CNc2nc(-c3ccc(Cl)cc3)cc(C(F)(F)F)n2)cc1`, the Potency result was “inactive”.

Take `Cc1ccc(N2C(=O)CC(Nc3cccc4ccccc34)C2=O)cc1` (configuration not stated): the Potency result is “inactive”.

As to `COc1ccccc1CNC(=O)c1ccccc1NC(=O)c1nsc2ccccc12`, the Potency entry is “inactive”.

Consider `Cc1cccc(N2CCN(c3ccc(C(=O)O)cc3NC(=O)c3ccccc3F)CC2C)c1` (configuration not stated), for which the Potency was 56.2 µM (active).

On to `CCCOc1ccccc1-c1nc(SCCC(=O)O)n[nH]1`, for which the Potency entry is “inactive”.

As for `O=C(Nc1ccccc1[N+](=O)[O-])C1C(c2ccccc2)=C1c1ccccc1`, the Potency result is “inactive”.

For `O=C(CCn1c(=O)c2sccc2n(Cc2ccc(F)cc2)c1=O)NCc1ccc2c(c1)OCO2`, the Potency entry was “inactive”.

In the case of `COc1cccc(-c2n[nH]c3c2C(c2cccc(O)c2)N(C)C3=O)c1` (configuration not stated), the Potency result is “inactive”.

For `COc1ccc(C2c3c(oc4ccccc4c3=O)C(=O)N2Cc2ccc3c(c2)OCO3)cc1` (configuration not stated), the Potency entry was “inactive”.

Turning to `COc1ccc2c(c1)c(N1CCCC1=O)c(C(=O)Nc1ccccc1C(F)(F)F)n2C`, the Potency result was “inactive”.

For `CC(C)CC(=O)N1CCN(Cc2ccccc2Br)CC1`, the Potency is 17.8 µM (active).

As for `O=[N+]([O-])c1ccc(N/N=C2/CCCCC2c2ccccn2)c([N+](=O)[O-])c1` (configuration not stated), the Potency is 31.6 µM (active).

In the case of `CCCCCn1c(CCCNC(=O)c2ccccc2OC)nc2ccccc21`, the Potency entry is “inactive”.

For `COc1ccc(CCNS(=O)(=O)c2cccc3cccnc23)cc1OC`, the Potency entry was “inactive”.

Turning to `Cc1noc(/C=C/N(C)C)c1S(=O)(=O)N1CCCC(C(=O)Nc2cccc(F)c2)C1` (configuration not stated), the Potency result is “inactive”.

With `O=C(CCN1CCc2ccccc2C(O)(c2ccccc2)C1)c1ccc2c(c1)OCCO2` (configuration not stated), the Potency is 79.4 µM (active).
